# In all, about 2,400 compounds went through this assay and about 2,200 (92%) were called active. The set was probably picked from earlier hits. Some of the results follow. Values without a mark were called inactive.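 Rule for the calls: active = mean inhibition over triplicate runs exceeds the cutoff derived for the earlier primary screen (cut at about 25% in these data); inactive = the rest.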
# Target: Platelet-activating factor acetylhydrolase IB subunit alpha2 (Homo sapiens) (UniProt P68402)
# Test: PAFAH1B2 inhibitors, confirmation, biochemical, fluorescence polarization, FP-rhodamine probe, triplicate (AID 493034);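 note: 0% = enzyme with DMSO and 100% = wells lacking PAFAH1B2 protein; inhibitors lower polarization by leaving the probe unbound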
# Conditions: recombinant PAFAH1B2, FP-rhodamine probe fluorescence polarization; at 3.39 µM; stronger effect = higher value
# Chain of Platelet-activating factor acetylhydrolase IB subunit alpha2 (Homo sapiens) (P68402 whole entry, looked up): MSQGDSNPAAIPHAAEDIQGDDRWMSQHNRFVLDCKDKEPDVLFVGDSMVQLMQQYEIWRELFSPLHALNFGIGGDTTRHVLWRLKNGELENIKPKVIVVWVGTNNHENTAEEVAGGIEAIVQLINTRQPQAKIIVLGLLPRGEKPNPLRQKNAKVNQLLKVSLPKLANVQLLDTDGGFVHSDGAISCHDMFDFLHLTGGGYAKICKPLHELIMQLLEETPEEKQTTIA
row,Structure (SMILES),inhibition
1,O=c1[nH]c(=S)n(Cc2ccc(F)cc2)c(O)c1/C=N/N1CCCCC1,38.2% (active)
2,Cc1ccc(Sc2ccc(C=C3C(=O)N(C)C(=O)N(C)C3=O)o2)cc1,62.6% (active)
3,Nc1ccc2cc(Br)ccc2c1,70.6% (active)
4,O=C(O)c1c[nH]c2ccc(S(=O)(=O)N(CCCl)CCCl)cc12,26% (active)
5,O=C(O)CCn1cc(C=C2C(=O)NC(=O)NC2=O)c(-c2ccc(Br)cc2)n1,36.4% (active)
6,O=C(O)C1(c2ccc(Cl)cc2)CCC1,37% (active)
7,Cc1ccc(OCCOc2cccc(C=C3C(=O)NC(=O)NC3=O)c2)cc1,36.7% (active)
8,COC(=O)C1=C(c2ccc(C(C)=O)cc2)C[C@@H]2CC[C@H]1N2C(=O)NCc1ccc(F)cc1,23.9%
9,FC(F)(F)c1cccc(-n2nnnc2C2(N3CCOCC3)CCCCC2)c1,23.3%
10,Cn1c(O)c(/C=C2\N=c3ccccc3=C2CCNC(=S)NC2CC2)c(=O)n(C)c1=O,84.3% (active)
11,C=C[C@@H]1C[C@@]1(C)[C@@H](NP(=O)(c1ccccc1)c1ccccc1)c1ccccc1,29.2% (active)
12,O=P(NS(=O)(=O)c1ccc(Br)cc1)(Oc1ccccc1)Oc1ccccc1,78.1% (active)
13,O=C(N/N=C/c1c(O)n(Cc2ccc(F)cc2)c(=S)[nH]c1=O)c1ccncc1,40.2% (active)
14,O=P(O)(Oc1ccccc1)OC(c1ccccc1)C(F)(F)C(F)(F)F (configuration not stated),85.5% (active)
15,O=c1[nH]c(=S)n(Cc2ccc(F)cc2)c(O)c1/C=N/N1CCCCCC1,27.4% (active)
16,O=C1CN=C(c2ccccc2)c2ccccc2N1Cc1ccc(C(F)(F)F)cc1,57.8% (active)
17,Cc1ccc(S(=O)(=O)NP(=O)(Oc2ccccc2)Oc2ccccc2)cc1,51.9% (active)
18,O=C(Cc1ccc(N(CCCl)CCCl)cc1)NC(Cc1ccc(Cl)cc1)C(=O)O (configuration not stated),63% (active)
19,O=P(NS(=O)(=O)c1ccc(Cl)cc1)(Oc1ccccc1)Oc1ccccc1,81.3% (active)

row,Structure (SMILES),inhibition
1,Cc1ccc2c(c1)=NC(=O)/C(=C/c1c(O)[nH]c(=O)[nH]c1=O)C=2,21.7%
2,O=c1[nH]c(=S)n(CCC2=CCCCC2)c(O)c1/C=N/Nc1ccccc1,29.8% (active)
3,COC(=O)C1=C(c2ccc(C(C)=O)cc2)C[C@@H]2CC[C@H]1N2C(=O)NCc1ccc(C(F)(F)F)cc1,28% (active)
4,O=c1[nH]c(=S)n(Cc2ccc(F)cc2)c(O)c1C=NCC1CCCO1 (configuration not stated),27.5% (active)
5,CNC(=O)Oc1ccc(C(=O)N2c3ccccc3NC(=O)C2C)cc1 (configuration not stated),43.6% (active)
6,O=C(N/N=C/c1c(O)n(Cc2ccc(F)cc2)c(=O)[nH]c1=O)c1ccccc1,23.9%
7,O=C1CC(=O)N(Cc2ccccc2)C(=S)N1,15.9%
8,NP(=O)(OCCCc1ccccc1)Oc1ccc(Cl)cc1 (configuration not stated),88.8% (active)
9,CC1CC(OP(O)(=S)c2ccc(N(C)C)cc2NC(=O)c2cccs2)CC(C)(C)C1 (configuration not stated),17.3%
10,NP(=O)(OCCCc1ccccc1)Oc1ccccc1 (configuration not stated),51.6% (active)
11,BrCC(Br)C1CCC(Br)C(Br)C1 (configuration not stated),56.7% (active)
12,O=S(=O)(c1ccc(Cl)cc1)c1ccc(Cl)cc1,42.9% (active)
13,O=C1NC(=O)C(=Cc2ccc(-c3ccc(F)cc3O)o2)C(=O)N1,20.5%
14,Cc1ccc(-c2nc3ccc(Cl)cc3n2OC(=O)N(C)C)cc1,59% (active)
15,CNC(=O)O/N=C(\N)Cc1csc2ccc(Cl)cc12,54.9% (active)
16,O=C(OCCN1CCOCC1)C1(c2ccccc2)CCCC1,32.4% (active)
17,O=C(Cc1ccccc1)NC(Cc1ccc(Cl)cc1)C(=O)O (configuration not stated),28.4% (active)
18,Nc1ccc(C2(c3ccc(N)cc3)CCCCC2)cc1,45.2% (active)

# — PubChem BioAssay AID493034 (The Scripps Research Institute Molecular Screening Center, 2011)
